Experimental findings from PubChem BioAssay are described below.

The source made the active and inactive calls.

Assay [1] relates to PRMT1 (protein arginine N-methyltransferase 1). Briefly: small molecules binding arginine methyltransferase PRMT1 – biochemical, small-molecule microarray, 635 nm fluorescence, primary screen (AID 1088).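 Also: binding of Prmt1 protein to compounds spotted on small-molecule microarray slides.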 The note with it: higher = more signal.
The nature of assay [2]: growth effects on S. cerevisiae YJM789 – YJM789 clinical isolate, OD600, 24 h, basal, primary screen (AID 1089).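 Also: growth of clinical yeast isolate S. cerevisiae YJM 789 seeded 1000 cells per well; test concentration not given here.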 The settings on record: higher = more signal, called active from +8 up or from −8 down.
The nature of assay [3]: S. pombe growth modifiers, basal conditions – strain 972, OD600, 24 h, no modulator, primary screen (AID 1090).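 Also: basal condition with compound alone and no growth modifier present; test concentration not given here.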 The note with it: S. pombe 972 growth, higher = more signal, called active from +8 up or from −8 down.
A short description of assay [4]: budding yeast growth modifiers under rapamycin – strain BY4716, OD600, 96 h, primary screen (AID 1091). Also: test concentration not given here. The settings on record: S. cerevisiae BY4716 + rapamycin, higher = more signal, called active from +8 up or from −8 down.
For assay [5], the target named is Torsin-1A-interacting protein 2 (Homo sapiens) (UniProt Q8NFQ8). In words: small molecules binding lysate-expressed LULL1 – cell lysate, human LULL1 lysate, 635/667 nm fluorescence, primary screen (AID 1092).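 Also: probe is lysate of COS7 cells overexpressing human LULL1; score merges per-feature 667 nm fluorescence with signal-to-noise.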 The settings on record: small-molecule microarray, hLULL1 lysate binding, 635 nm fluorescence; higher = more signal.
Sequence of Torsin-1A-interacting protein 2 (Homo sapiens) (Q8NFQ8 whole entry, looked up): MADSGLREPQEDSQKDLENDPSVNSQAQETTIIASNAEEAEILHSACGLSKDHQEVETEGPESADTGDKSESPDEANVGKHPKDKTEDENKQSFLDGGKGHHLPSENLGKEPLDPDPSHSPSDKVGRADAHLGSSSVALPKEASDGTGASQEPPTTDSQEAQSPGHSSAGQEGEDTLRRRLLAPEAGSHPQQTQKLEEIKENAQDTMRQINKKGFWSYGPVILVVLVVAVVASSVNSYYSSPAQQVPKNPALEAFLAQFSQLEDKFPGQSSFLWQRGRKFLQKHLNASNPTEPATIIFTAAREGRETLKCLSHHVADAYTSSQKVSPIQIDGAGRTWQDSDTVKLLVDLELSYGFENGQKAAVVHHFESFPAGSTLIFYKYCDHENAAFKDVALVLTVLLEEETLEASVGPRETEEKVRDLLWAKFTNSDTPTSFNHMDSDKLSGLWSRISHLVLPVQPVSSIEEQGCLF
Assay [6] is described as follows: optical density change of DRC41 E. coli – strain DRC41, OD650, 24 h, E. coli filamentation project, primary screen (AID 1093).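 Also: MC1000 strain lacking acrAB efflux and sulA so SOS filamentation is blocked; test concentration not given here.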 The note with it: E. coli DRC41 growth, higher = more signal, called active from +8 up or from −8 down.
Assay [7] can be described thus: probe aLefty2 binding to arrayed compounds – biochemical, biotinylated probe, 635/667 nm fluorescence, primary screen (AID 1094).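 Also: score merges spot fluorescence near 667 nm with spot signal-to-noise ratio.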 The note with it: small-molecule microarray, higher = more signal.
Assay [8] deals with Noggin (protein binding on small-molecule microarray). Briefly: small molecules binding Noggin protein – biochemical, 635/667 nm fluorescence, primary screen (AID 1095).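 Also: score merges 667 nm feature fluorescence with signal to noise over triplicate slides.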 The note with it: 635 nm fluorescence, higher = more signal.
Assay [9] has as its target Neurogenic locus notch homolog protein 3 (Homo sapiens) (UniProt Q9UM47). In words: small molecules binding NOTCH3 protein – biochemical, 635/667 nm fluorescence, primary screen (AID 1096). The settings on record: small-molecule microarray, 635 nm fluorescence, higher = more signal.
The nature of assay [10]: probe aEGFR binding to arrayed compounds – biochemical, biotinylated probe, 635/667 nm fluorescence, primary screen (AID 1097).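 Also: probe is a biotinylated anti-EGFR antibody binding compounds printed on slides; score combines fluorescence near 667 nm and signal to noise of each spot.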 The note with it: small-molecule microarray, higher = more signal.
The test system of assay [11] is Plasmodium falciparum Sir2 (PF13_0152, Sir2A). In words: Plasmodium falciparum Sir2A binding compounds – biochemical, small-molecule microarray, 635 nm fluorescence, primary screen (AID 1098).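 Also: score merges spot fluorescence intensity with its signal-to-noise ratio.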 The settings on record: fluorescence 635 nm, higher = more signal.
Assay [12] is described as follows: probe aDKK1 binding to arrayed compounds – biochemical, biotinylated probe, 635/667 nm fluorescence, primary screen (AID 1099).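 Also: score merges 667nm spot fluorescence with signal to noise across triplicate slides; reference of the scale not given here.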 The settings on record: small-molecule microarray, higher = more signal.
Assay [13] in a line: probe aCHRDL2 binding to arrayed compounds – biochemical, biotinylated probe, 635/667 nm fluorescence, primary screen (AID 1100). The note with it: small-molecule microarray, higher = more signal.
Assay [14] is described as follows: change in splice reporter luminescence, either direction, cell-based, HEK293, spliceosome inhibition project, primary screen (AID 1101).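 Also: HEK293 cells carrying a splicing-competent luciferase reporter gene; test concentration not given here.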 The note with it: HEK293 splicing luciferase reporter, 24 h, higher = more signal, called active from +8 up or from −8 down. Background: In a reporter assay the amount or activity of a reporter protein is the signal.
The target in assay [15] is Fibroblast growth factor 10 (Homo sapiens) (UniProt O15520). Briefly: compounds binding fibroblast growth factor 10 – biochemical, small-molecule microarray, 635 nm fluorescence, primary screen (AID 1102). The settings on record: FGF10 binding, fluorescence 635 nm, higher = more signal.
Sequence of Fibroblast growth factor 10 (Homo sapiens) (O15520 whole entry, looked up): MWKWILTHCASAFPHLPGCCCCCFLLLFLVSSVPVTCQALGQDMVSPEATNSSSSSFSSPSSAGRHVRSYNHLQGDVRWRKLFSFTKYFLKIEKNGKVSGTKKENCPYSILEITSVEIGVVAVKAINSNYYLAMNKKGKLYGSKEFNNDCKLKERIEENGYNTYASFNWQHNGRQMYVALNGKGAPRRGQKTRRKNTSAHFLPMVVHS
Assay [16] relates to glycogen synthase kinase-3 (GSK3A per assay name; protocol says GSK3B). Briefly: compounds binding glycogen synthase kinase-3 – biochemical, small-molecule microarray, 635 nm fluorescence, GSK3A, primary screen (AID 1103). Also: the record names both GSK3A and GSK3B. The settings on record: fluorescence 635 nm, higher = more signal.
For assay [17], the target named is Epidermal growth factor receptor (Homo sapiens) (UniProt P00533). In words: compounds binding epidermal growth factor receptor – biochemical, small-molecule microarray, 635 nm fluorescence, primary screen (AID 1104).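 Also: score merges 667 nm emission intensity with spot signal to noise over triplicate slides.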 The settings on record: EGFR binding, higher = more signal.
Sequence of Epidermal growth factor receptor (Homo sapiens) (P00533 whole entry, looked up): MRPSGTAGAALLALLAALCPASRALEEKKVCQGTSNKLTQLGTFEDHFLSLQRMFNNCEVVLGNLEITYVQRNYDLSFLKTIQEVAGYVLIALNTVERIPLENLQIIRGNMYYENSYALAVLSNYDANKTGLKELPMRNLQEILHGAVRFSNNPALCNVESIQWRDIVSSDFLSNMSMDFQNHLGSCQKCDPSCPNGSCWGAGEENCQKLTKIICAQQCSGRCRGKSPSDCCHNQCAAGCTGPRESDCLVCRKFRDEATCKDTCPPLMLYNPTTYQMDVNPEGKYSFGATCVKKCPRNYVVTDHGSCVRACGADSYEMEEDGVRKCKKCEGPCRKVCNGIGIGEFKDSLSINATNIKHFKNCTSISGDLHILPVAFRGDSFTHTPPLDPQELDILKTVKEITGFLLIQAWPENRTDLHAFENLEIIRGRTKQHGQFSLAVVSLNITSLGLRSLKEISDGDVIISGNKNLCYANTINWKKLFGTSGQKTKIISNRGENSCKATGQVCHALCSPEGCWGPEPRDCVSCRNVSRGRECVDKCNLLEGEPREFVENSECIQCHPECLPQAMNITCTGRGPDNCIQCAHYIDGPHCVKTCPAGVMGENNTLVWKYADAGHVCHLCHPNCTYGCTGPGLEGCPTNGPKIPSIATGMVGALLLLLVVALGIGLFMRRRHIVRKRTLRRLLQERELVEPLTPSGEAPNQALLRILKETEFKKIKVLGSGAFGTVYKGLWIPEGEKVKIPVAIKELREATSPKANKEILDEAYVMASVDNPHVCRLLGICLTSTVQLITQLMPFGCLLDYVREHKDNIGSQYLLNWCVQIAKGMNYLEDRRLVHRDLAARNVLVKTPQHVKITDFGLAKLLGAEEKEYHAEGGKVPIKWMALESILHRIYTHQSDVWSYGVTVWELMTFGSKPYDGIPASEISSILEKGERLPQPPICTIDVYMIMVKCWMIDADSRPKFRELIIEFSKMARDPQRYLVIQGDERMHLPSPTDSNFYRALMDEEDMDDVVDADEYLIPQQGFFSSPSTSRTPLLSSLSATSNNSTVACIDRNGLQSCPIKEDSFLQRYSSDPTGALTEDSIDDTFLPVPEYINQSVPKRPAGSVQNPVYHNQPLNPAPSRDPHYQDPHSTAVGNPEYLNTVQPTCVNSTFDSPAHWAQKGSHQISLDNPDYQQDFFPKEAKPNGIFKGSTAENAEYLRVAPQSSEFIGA
In assay [18] the target is Follistatin-related protein 3 (Homo sapiens) (UniProt O95633). Briefly: compounds binding follistatin-related protein 3 – biochemical, small-molecule microarray, 635 nm fluorescence, primary screen (AID 1105).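 Also: score merges emission near 667 nm and signal to noise per printed spot across three slides.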 The note with it: FSTL3 binding, higher = more signal.
Sequence of Follistatin-related protein 3 (Homo sapiens) (O95633 whole entry, looked up): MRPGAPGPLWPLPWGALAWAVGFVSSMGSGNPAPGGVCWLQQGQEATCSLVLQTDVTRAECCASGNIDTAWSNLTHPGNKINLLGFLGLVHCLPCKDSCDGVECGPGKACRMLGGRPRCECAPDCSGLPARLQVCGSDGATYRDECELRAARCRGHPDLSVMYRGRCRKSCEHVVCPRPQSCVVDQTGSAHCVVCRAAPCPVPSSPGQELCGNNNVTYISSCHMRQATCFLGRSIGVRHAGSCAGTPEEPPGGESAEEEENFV
In assay [19] the target is Dickkopf-related protein 1 (Homo sapiens) (UniProt O94907). Briefly: small molecules binding DKK1 protein – biochemical, small-molecule microarray, 635 nm fluorescence scan, primary screen (AID 1106).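 Also: score merges emission near 667 nm with signal to noise over three replicate slides.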 The note with it: higher = more signal.
Sequence of Dickkopf-related protein 1 (Homo sapiens) (O94907 whole entry, looked up): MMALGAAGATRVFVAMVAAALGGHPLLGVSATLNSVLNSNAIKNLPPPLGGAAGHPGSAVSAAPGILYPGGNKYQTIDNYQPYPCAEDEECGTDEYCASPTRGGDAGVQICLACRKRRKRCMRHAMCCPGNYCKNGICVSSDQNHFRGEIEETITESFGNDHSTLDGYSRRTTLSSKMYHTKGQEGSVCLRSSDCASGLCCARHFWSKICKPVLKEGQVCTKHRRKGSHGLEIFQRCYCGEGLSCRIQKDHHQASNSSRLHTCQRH
The subject of assay [20] is Inhibin beta A chain (activin A). Briefly: small molecules binding activin A – biochemical, small-molecule microarray, 635 nm fluorescence scan, primary screen (AID 1107).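 Also: mouse activin A protein probed at 4.33 µg/mL on printed slides; score merges bound-protein fluorescence near 667 nm with spot signal-to-noise.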 The note with it: INHBA, higher = more signal.

Sequence of Neurogenic locus notch homolog protein 3 (Homo sapiens) (Q9UM47 whole entry, looked up): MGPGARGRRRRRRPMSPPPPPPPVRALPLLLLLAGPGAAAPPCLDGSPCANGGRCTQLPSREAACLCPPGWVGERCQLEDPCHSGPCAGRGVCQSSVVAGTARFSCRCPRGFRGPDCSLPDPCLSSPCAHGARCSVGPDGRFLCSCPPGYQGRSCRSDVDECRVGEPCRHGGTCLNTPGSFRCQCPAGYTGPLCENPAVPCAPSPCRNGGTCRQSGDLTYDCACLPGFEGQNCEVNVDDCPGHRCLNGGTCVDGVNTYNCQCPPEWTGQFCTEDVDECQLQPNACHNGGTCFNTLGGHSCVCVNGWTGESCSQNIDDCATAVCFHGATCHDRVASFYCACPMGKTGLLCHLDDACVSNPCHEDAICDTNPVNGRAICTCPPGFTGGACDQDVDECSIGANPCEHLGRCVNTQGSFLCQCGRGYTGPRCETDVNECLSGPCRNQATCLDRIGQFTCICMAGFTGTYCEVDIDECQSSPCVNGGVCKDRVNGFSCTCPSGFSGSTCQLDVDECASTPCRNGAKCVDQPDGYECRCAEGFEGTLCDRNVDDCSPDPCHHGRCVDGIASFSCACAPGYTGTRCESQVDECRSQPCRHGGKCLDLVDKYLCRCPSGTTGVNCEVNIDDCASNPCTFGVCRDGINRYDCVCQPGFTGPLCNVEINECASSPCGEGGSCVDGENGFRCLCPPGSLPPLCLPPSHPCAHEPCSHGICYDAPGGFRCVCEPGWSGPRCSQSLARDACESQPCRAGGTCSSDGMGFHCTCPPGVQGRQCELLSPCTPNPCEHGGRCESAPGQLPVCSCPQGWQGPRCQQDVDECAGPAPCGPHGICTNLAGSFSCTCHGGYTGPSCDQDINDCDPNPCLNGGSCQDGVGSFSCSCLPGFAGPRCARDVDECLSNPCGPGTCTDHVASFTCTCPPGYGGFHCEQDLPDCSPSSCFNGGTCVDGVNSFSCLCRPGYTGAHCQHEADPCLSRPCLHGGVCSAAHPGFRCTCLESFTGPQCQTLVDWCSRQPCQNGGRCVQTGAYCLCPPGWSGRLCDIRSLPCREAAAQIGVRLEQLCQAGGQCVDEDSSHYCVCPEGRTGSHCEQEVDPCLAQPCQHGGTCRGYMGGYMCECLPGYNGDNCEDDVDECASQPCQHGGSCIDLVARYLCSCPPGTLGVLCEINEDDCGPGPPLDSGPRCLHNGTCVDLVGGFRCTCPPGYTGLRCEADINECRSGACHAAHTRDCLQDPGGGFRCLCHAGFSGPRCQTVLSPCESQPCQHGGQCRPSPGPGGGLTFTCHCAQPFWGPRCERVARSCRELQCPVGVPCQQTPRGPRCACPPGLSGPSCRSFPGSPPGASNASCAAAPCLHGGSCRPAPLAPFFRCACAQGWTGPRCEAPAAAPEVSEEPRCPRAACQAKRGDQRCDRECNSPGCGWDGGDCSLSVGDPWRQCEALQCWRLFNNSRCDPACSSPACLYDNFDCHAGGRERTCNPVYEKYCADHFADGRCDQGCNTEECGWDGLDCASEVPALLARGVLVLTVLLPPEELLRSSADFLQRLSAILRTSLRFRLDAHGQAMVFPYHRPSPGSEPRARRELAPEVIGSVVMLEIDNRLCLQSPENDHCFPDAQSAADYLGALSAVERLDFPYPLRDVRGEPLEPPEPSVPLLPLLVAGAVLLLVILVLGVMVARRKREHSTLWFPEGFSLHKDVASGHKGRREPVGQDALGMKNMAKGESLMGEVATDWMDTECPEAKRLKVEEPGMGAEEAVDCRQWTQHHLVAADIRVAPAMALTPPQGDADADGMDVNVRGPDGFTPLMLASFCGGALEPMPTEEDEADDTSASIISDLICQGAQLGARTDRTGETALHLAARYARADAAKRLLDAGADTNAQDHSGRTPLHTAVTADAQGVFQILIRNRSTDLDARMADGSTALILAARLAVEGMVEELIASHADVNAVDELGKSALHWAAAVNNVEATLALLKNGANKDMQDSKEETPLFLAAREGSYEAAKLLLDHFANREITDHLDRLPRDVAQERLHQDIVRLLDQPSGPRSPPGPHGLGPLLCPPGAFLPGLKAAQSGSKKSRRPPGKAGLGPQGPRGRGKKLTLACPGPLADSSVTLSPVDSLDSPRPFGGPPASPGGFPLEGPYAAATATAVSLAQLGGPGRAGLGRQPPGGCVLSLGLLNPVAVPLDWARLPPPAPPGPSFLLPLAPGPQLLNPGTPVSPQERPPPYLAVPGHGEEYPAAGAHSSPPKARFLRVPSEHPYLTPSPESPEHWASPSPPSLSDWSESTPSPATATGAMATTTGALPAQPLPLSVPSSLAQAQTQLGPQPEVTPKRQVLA

For `CCOC(=O)NN=C1C[C@@H](O)[C@@H](O)[C@@H]2[C@@H]3C(=O)N(c4cccc(Oc5ccccc5)c4)C(=O)[C@@H]3CC[C@H]12`, the composite z-score in assay [1] is 0.626; in assay [5] it was 0.0068; in [7], -0.175; in [8], 0.311; in assay [9], 0.589; in assay [10] it was -0.0371. The composite z-score in assay [11] is 0.424; in assay [12], 0.104; in assay [13] it was -0.566; in assay [15], 0.518; in assay [16], 0.176; in assay [17] it was 0.381. Further, the composite z-score is 0.455 in assay [18], 0.222 in assay [19] and 0.0233 in assay [20]. Besides, the z-score in assay [2] was -1.57 (inactive); in assay [3] it was -0.216 (inactive); in assay [4], -0.873 (inactive); in assay [6] it was -0.998 (inactive); in [14], -0.652 (inactive).
Take `C[C@@H]1CC[C@H]2C(=O)O[C@@H](COc3ccc(C(C)(C)C)cc3)CN2[C@@H]1c1ccc(Br)cc1`: the composite z-score in [1] is -0.118; in assay [5], -0.158; in [7] it was 0.464; in [8], -0.835; in assay [9], -0.91; in assay [10], -0.0946. Moreover, the composite z-score in assay [11] is -0.0295; in [12], -0.339; in assay [13], -0.0805; in [15], -0.828; in [16], -0.796; in assay [17] it was -0.291. For the same molecule, the composite z-score in assay [18] is -0.964; in [19], -0.924; in assay [20], 0.011. Moreover, the z-score in [2] is 0.228 (inactive); in [3], -0.492 (inactive); in [4], 0.147 (inactive); in [6], -0.0121 (inactive); in assay [14], -0.36 (inactive).
Regarding `CC(CCN1CCc2nc(-c3ccccc3)c(-c3ccccc3)cc2C1)=NOC[C@@H](O)[C@H]1O[C@@H]2OC(C)(C)O[C@@H]2[C@H]1O`, the composite z-score in assay [1] is 1.53; in assay [5], 1.78; in assay [7], -0.342; in [8], 0.449; in assay [9], 0.41; in assay [10], -0.0409. The composite z-score is 0.525 in assay [11]; -0.414 in assay [12]; -0.395 in assay [13]; 0.743 in assay [15]; 0.587 in [16]; 0.28 in assay [17]. Also, the values for the composite z-score in [18], in [19] and in assay [20] were 0.583, 0.341 and 0.376, respectively. The z-score in assay [2] is -0.987 (inactive); in assay [3], -4.63 (inactive); in assay [4], -4.56 (inactive); in assay [6], 1.23 (inactive); in [14] it was 0.662 (inactive).
Consider `CC(CCN1CCCCc2nc(C)c(C)cc21)=NOC[C@@H](C)[C@H](OCc1ccccc1)C(C)C`, for which the composite z-score in assay [1] was -0.262; in assay [5], -0.569; in [7], -0.467; in [8] it was -1.02; in assay [9], -1.53; in [10] it was -0.551. Also, the composite z-score in assay [11] is -0.399; in assay [12], -0.624; in assay [13] it was -0.579; in assay [15] it was -1.78; in assay [16], -1.03; in assay [17], -1.77. The composite z-score in assay [18] was -2.25; in [19], -0.991; in assay [20] it was 0.736. The z-score is -2.75 (inactive) in assay [2]; -5.66 (inactive) in [3]; -0.677 (inactive) in [4]; -1.42 (inactive) in assay [6]; -1.22 (inactive) in assay [14].
As to `CCOC(=O)[C@H](CC(C)C)NC(=O)CCC1CC(OC(=O)NCCc2ccc(F)cc2)CC2(CCCC(COC(=O)NCC(c3ccccc3)c3ccccc3)O2)O1` (stereo not given in full), the composite z-score in [1] was 1.41; in [5], 2.59; in assay [7] it was -0.105; in assay [8], 0.569; in [9], 0.499; in [10], -0.127. Further, the composite z-score in assay [11] is 1.1; in assay [12], 0.096; in assay [13], -0.437; in assay [15], 0.588; in assay [16], 0.873; in [17] it was 0.319. For the same molecule, the values for the composite z-score in assay [18], in assay [19] and in assay [20] were 0.824, 0.697 and -0.0427, respectively. Further, the z-score in assay [2] is -0.297 (inactive); in assay [3] it was 0.427 (inactive); in assay [4] it was -1.3 (inactive); in assay [6] it was -0.198 (inactive); in [14] it was 0.0587 (inactive).
